Measured values reported in PubChem BioAssay AID623911 (Vanderbilt High Throughput Screening Facility, 2012).
Out of some 2,100 compounds screened, about 770 (37%) were called active. The list shows a part of the results. Unmarked numbers belong to inactive results.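 Rule for the calls: active = by-eye trace score of 1 for enhancers or -1 for inhibitors, so actives lie on both sides (some results past the limit were not filed as active); inactive = score 0, or 3 fluorescent, or 4 baseline rise.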

target: G protein-activated inward rectifier potassium channel 2 (Homo sapiens) + G protein-activated inward rectifier potassium channel 1 (Homo sapiens) (UniProt P48051+P48549); test: GIRK1/2 thallium flux modulators, retest, confirmation, cell-based, HEK293 rmGlu8/hGIRK1/2, FluoZin-2 (AID 623911); conditions: HEK293 rmGlu8/hGIRK1/2, thallium flux FluoZin-2; actives lie on both sides; glutamate co-added at its EC20 level
Sequence (P48051 whole entry, looked up): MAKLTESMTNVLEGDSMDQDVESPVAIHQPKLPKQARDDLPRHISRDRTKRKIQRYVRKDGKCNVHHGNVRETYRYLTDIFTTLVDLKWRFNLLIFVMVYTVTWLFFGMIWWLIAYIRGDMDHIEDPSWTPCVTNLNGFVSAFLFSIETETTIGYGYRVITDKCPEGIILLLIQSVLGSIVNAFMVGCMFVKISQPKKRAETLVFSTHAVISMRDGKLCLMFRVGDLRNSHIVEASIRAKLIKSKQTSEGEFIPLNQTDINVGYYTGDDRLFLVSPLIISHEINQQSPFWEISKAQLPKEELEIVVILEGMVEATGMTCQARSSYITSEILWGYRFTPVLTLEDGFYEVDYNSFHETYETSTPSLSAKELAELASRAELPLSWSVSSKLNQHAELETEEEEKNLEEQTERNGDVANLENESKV
Sequence (P48549 whole entry, looked up): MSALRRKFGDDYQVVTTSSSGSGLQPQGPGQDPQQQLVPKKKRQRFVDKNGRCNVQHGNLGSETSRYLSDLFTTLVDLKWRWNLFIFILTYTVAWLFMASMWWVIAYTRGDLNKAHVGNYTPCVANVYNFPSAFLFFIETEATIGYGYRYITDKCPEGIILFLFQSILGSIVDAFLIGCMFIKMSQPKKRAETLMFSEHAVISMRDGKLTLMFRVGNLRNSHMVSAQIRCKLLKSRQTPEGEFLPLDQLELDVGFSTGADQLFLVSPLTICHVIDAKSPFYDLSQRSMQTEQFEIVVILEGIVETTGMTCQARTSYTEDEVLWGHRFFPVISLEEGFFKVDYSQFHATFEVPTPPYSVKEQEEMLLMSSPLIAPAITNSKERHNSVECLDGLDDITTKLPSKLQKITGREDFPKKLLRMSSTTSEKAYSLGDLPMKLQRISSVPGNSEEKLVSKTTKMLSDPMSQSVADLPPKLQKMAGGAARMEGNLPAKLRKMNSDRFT

Compound	manual score
COC(=O)c1c(NS(=O)(=O)Cc2ccccc2)sc2c1CCCC2	1 (active)
COc1cccc(C(=O)Nc2nc(-c3ccccc3)c(-c3ccccc3)o2)c1	1 (active)
Cc1ccc2nc(-c3ccc(O)cc3)c(Nc3ccc4c(c3)OCCO4)n2c1	-1 (active)
COc1ccc(S(=O)(=O)N(CCc2ccccc2)CC(=O)O)cc1	0
COc1ccc(OCc2nc(N)nc(Nc3ccccc3)n2)cc1	0
COc1ccccc1C1=Nn2c(nnc2C2CCCCC2)SC1	-1 (active)
Fc1ccc(NC(=S)NN=C2CCCCCC2)cc1	0
COc1ccc(/C=C/c2nc3sc4c(c3c(=O)o2)CCC4)cc1	3
CC(C)(C)C1CCc2c(C(=O)N/N=C/c3cccs3)csc2C1 (centres undefined)	0
CCCCOC(=O)Nc1ccc(C(=O)OCCC)cc1	0
O=C(NC(=S)Nc1ccc(N2CCOCC2)c(Cl)c1)c1cncc(Br)c1	1 (active)
COc1ccc(C/C(C)=N/NC(=S)Nc2ccccc2)cc1	0
COc1ccc(S(=O)(=O)NCCCCCC(=O)NCCCN2CCOCC2)cc1	0
Cc1cccc(S(=O)(=O)NC(Cc2c[nH]c3ccccc23)C(=O)O)c1 (centres undefined)	0
O=C(NC(=S)N1CCCc2ccccc21)c1ccc(Cl)cc1	1 (active)
Cc1cc(NC(=O)CSc2nc(C3CC3)nc3sc(C)c(C)c23)no1	1 (active)
CCSc1nnc(NC(=O)CC)s1	0
Cc1cccc(-n2ncc3c(NCCc4ccc(S(N)(=O)=O)cc4)ncnc32)c1	0
CC(C)CC(NS(=O)(=O)c1ccc2c(c1)oc(=O)n2C)C(=O)NC1CCCc2ccccc21 (centres undefined)	0
CN1CCN(CC(=O)N2c3ccccc3C(C)(c3ccc(Cl)cc3)CC2(C)C)CC1 (centres undefined)	-1 (active)
COc1ccc(C(OC(=O)c2cccs2)C(=O)NCC2CCCO2)cc1 (centres undefined)	0
CCCCSc1nc(N)c(NC(=O)c2ccco2)c(=O)[nH]1	0
CCNC(=S)Nc1nc2c(cc1C(=O)OCC)CCCC2	1 (active)
CCN(CC)CCN1C(=O)c2oc3ccccc3c(=O)c2C1c1ccccc1 (centres undefined)	0
Cc1ccc(-c2n[nH]c(=S)n2/N=C/c2ccc(C)s2)cc1	0
CCn1c(CCNC(=O)c2cccs2)nnc1SCC(=O)Nc1ccc(Cl)cc1	0

Compound	manual score
CCCCn1c(-c2csc3c2CCC(C)C3)n[nH]c1=S (centres undefined)	0
CCOc1ccc(-c2nc(-c3ccc(OC)c(OC)c3)no2)cc1OCC	0
OC(CNCC1CCCO1)Cn1c2ccc(Br)cc2c2cc(Br)ccc21 (centres undefined)	0
CCOc1cc(/C=N/NC(=O)CNc2cccc(C)c2)ccc1OC(=O)c1ccccc1	0
S=C(NN=C1CCCCCC1)Nc1ccc(Cl)cc1	0.5
CCC(C)c1ccc(NC(=S)Nc2ccc(OC)c(OC)c2)cc1 (centres undefined)	1 (active)
Fc1ccc(NC(=S)N/N=C/c2cccc(Br)c2)c(F)c1	0
Cc1cc(C)n(CC(=O)O)n1	0
CCOC(=O)N1CCN(C(=O)CN(Cc2ccccc2)S(=O)(=O)c2ccc(OC)c(C)c2)CC1	-1 (active)
C/C(CC(C)(C)C1CCCCC1)=N\NC(N)=S	0
S=c1[nH]nc(-c2ccco2)n1/N=C/c1ccc(Cl)cc1Cl	1 (active)
O=C(COc1ccccc1F)NC1CCN(Cc2ccccc2)CC1	0
CC1CCN(c2c([N+](=O)[O-])c(=O)oc3ccccc23)CC1	0
Cc1ccc(Cn2c(SCC(=O)NCC3CCCO3)nc3c(sc4ccccc43)c2=O)cc1 (centres undefined)	0.5
Cc1cccc(N=C2NC(=O)/C(=C/C=C/c3ccco3)S2)c1C	1 (active)
C#CCSc1nnc(-c2cccc3ccccc23)o1	0
O=C(NCCSc1c[nH]c2ccccc12)c1ccco1	0
COc1ccc(CN(C)CC(=O)NC(=O)NCc2ccccc2)cc1OC	0
Cc1ccc(CC(=O)N2CCN(c3cccc(C(F)(F)F)c3)CC2)cc1	1 (active)
C/C(=N\NC(=S)NCCc1ccccc1)c1cccs1	3
N#Cc1c(-c2ccco2)nc(SCc2ccc(F)cc2)[nH]c1=O	0
CCCCn1c(SC(C)C(N)=O)nc2cc(C(=O)OC)ccc2c1=O (centres undefined)	0
O=[n+]1c2c(n([O-])c3cc(F)c(N4CCCC4)cc31)CCC2	3
Cc1ccc(N(C(=O)CCC(=O)Nc2cc(C)on2)C(C(=O)NC2CCCC2)c2cccs2)cc1 (centres undefined)	-1 (active)
O=C(Nn1cnnc1)c1cc2cc(Br)ccc2oc1=O	0
COc1ccc(C(=O)C2C(c3ccc(-c4ccccc4[N+](=O)[O-])o3)NC(=O)NC2(O)C(F)(F)F)cc1 (centres undefined)	-1 (active)

Compound	manual score
COC(=O)NC(=S)Nc1ccc(Oc2ccc(Cl)cc2Cl)c(Cl)c1	0
Cc1ccc(C(=O)Nc2nc(-c3ccccc3)c(-c3ccccc3)o2)cc1	1 (active)
COc1ccccc1C(=O)NNC(=S)NC(=O)c1sc2ccccc2c1Cl	0.5
O=C(NC(=S)NC1CCCCCC1)c1cncc(Br)c1	0
CC(C)Oc1ccccc1C1Nc2ccccc2C(=O)N1c1ccc2c(c1)OCCO2 (centres undefined)	0
O=c1[nH]c2ccccc2n1CCC1CCCCC1	0
Cc1cccc(NC(=S)NC(=O)c2ccco2)n1	1 (active)
CC(C)N(Cc1nc(-c2ccccc2)no1)C(=O)CSc1ccccc1	0
Cc1ccc(C(C(=O)NC2CCCC2)N2CCCC(C)C2)cc1 (centres undefined)	-1 (active)
Cc1noc(C)c1S(=O)(=O)N1CCC(Cc2ccccc2)CC1	0
O=C(CN1C(=O)/C(=C/c2ccccc2F)Oc2ccccc21)N1CCN(c2ccccn2)CC1	0
O=C1c2ccccc2C(=O)N1Nc1ccccc1	0
COC(=O)c1ccccc1NC(=O)Nc1cnccn1	0.5
CC(c1ccc(Cl)cc1)n1c(-c2ccc3ccccc3n2)n[nH]c1=S (centres undefined)	1 (active)
COc1cccc(/C=N/n2c(=S)n(C)c3ccccc32)c1OC	0
O=C(Nc1nnc(SCc2ccc(F)cc2)s1)C1CC(=O)N(c2ccc3c(c2)OCCO3)C1 (centres undefined)	0
O=C(NNC(=O)c1cccnc1SCc1cccc([N+](=O)[O-])c1)c1cccnc1	0
CC(C)CCn1c(SCC#N)nc2c(sc3ccccc32)c1=O	0
CC(=O)c1ccc(N2CCCC2)c(F)c1	0
CC(C)(C)C1CCC2(CC1)Nc1cccc3cccc(c13)N2	0
CCOc1ccccc1N1CCN(C(=S)NC(=O)C23CC4CC(CC(C4)C2)C3)CC1	0
Cc1ccccc1NC1=C(Cl)C(=O)OC1OC(=O)c1ccco1 (centres undefined)	0
O=c1c2ccccc2[nH]c(=S)n1C1CCCCC1	0
Cc1ccc(-c2n[nH]c(=S)n2/N=C/c2cccs2)cc1	0.5
CCc1nc(N2CCOCC2)c(C#N)c2c1CCCC2	0
C=CCN(CC=C)C(=S)NC(=O)c1ccc(OC)c(Br)c1	1 (active)

Compound	manual score
O=S(=O)(c1ccc(Cl)c(F)c1)N1CCC(c2nc(-c3ccncc3)no2)CC1	1 (active)
NS(=O)(=O)c1ccc(S(=O)(=O)N2CCCC2)cc1	0
CCC(=O)N1c2ccc(C)cc2C2=NNC(=S)NC21O (centres undefined)	0
CN1CCN(S(=O)(=O)c2cccc(S(=O)(=O)c3cccc(S(=O)(=O)N4CCN(C)CC4)c3)c2)CC1	0
CC1CCN(c2ncccc2C(=O)O)CC1	0
COc1ccc(/C(C)=N/NC(=S)NCc2ccco2)cc1	0
Cn1c(=O)c2c(nc3sccn32)n(C)c1=O	0
COC(=O)[C@H](Cc1ccccc1)NC(=O)NCCC1=CCCCC1	1 (active)
COc1ccccc1CNC(=O)c1c(N)n(CCCN2CCOCC2)c2nc3ccccc3nc12	0
Cc1c(C(=O)NC(=S)Nc2ccccc2N2CCCC2)cccc1[N+](=O)[O-]	0
O=C1CC(C(=O)Nc2ccc(Br)cc2)C2(CCCC2)O1 (centres undefined)	1 (active)
Cc1ccc(C(=O)N/N=C(/CC(=O)c2cccs2)C(F)(F)F)cc1	1 (active)
O=C(Nc1nc2ccc(Cl)cc2s1)c1ccc(Br)o1	0
N#CC1=C(N)SC(N)=C(C#N)C1c1c(Cl)cccc1Cl	-1 (active)
CN(Cc1ccccc1)C(=S)NC(=O)C1CCCCC1	0
Cc1ccc2nc(NC(=S)NC(=O)c3cccs3)sc2c1	0
Oc1[nH]c2c(Cl)cc(Cl)cc2c1N=NC(=S)NCC1CCCO1 (centres undefined)	1 (active)
CCOC(=O)C1CCCN(c2ncnc3c2oc2ccccc23)C1 (centres undefined)	-1 (active)
O=C(NC(=S)N1CCN(Cc2ccc3c(c2)OCO3)CC1)c1ccc(Cl)cc1	1 (active)
C=CCn1c(SCC(=O)Nc2sc(C)c(C)c2C(=O)OCC)nnc1-c1sc(N)nc1C	-1 (active)
C/C(=N\NC(=S)Nc1ccc(F)cc1)c1ccc2c(c1)OCCO2	1 (active)
C=CCCCCCCCCc1nc(=S)[nH][nH]1	1 (active)
Cc1ccccc1NC(=S)NNC(=O)c1csc2c1CCC(C)C2 (centres undefined)	1 (active)
O=C(COc1ccccc1)NC(=S)Nc1ccc2c(c1)Cc1ccccc1-2	0
O=C(NC(=S)N1CCCCC1)c1cccs1	1 (active)
Cc1ccsc1/C=N/NC(=O)c1sccc1C	0
